PubChem BioAssay (EPA / NIEHS)
Active and inactive are the calls of the source. How the source made its calls: active means hit-call score of the fitted dose curve at least 0.9, where 1 is the maximum; inactive means score below 0.9.

Assay: CEETOX_H295R_PROG: CeeTox H295R High-throughput Steroidogenesis Assay for Progesterone (PROG) (AID 2283442);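 on AC50: human H295R adrenal cells primed with 10 µM forskolin before dosing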
Conditions: actives raise or lower the signal
Method: CEETOX_H295R is a cell-based, multiplexed-readout assay that uses H295R, a human adrenal gland cell line, with measurements taken at 48 hours after chemical dosing in a 96-well plate.CEETOX_H295R_PROG is one of 23 assay component(s) measured or calculated from the CEETOX_H295R assay. It is designed to make measurements of hormone induction, a form of inducible reporter, as detected with absorbance signals by HPLC-MS-MS technology.Data from the assay component CEETOX_H295R_PROG was analyzed into 1 assay endpoint. This assay endpoint, CEETOX_H295R_PROG, was analyzed with bidirectional fitting relative to DMSO as the negative control and baseline of activity. Using a type of inducible reporter, gain or loss-of-signal activity using HPLC-MS-MS was used to understand synthesis of Progesterone in H295R cell line at 48hr of chemical exposure. To generalize the intended target to other relatable targets, this assay endpoint is annotated to the steroid hormone intended target family, where the subfamily is progestagens.
Cell culture and media preparation procedures were conducted in accordance with OECD Test No. 456 guidelines, with minor modifications. H295R cells (ATCC CRL-2128) were expanded for 5 passages and frozen in batches in liquid nitrogen. Prior to the steroidogenesis assay, H295R cells were thawed and passed at least 4 times. The maximum passage was 10. Cells were maintained in a 1:1 mixture of DMEM/F12 supplemented with 5ml/L ITS+ Premix (BD Bioscience) and 12.5 ml/L Nu-Serum (BD Bioscience). After seeding cells into 96-well plates at 50-60% confluency, cells were allowed to adhere overnight. Prior to chemical testing, culture medium was replaced with 175 uL medium containing 10 uM forskolin to stimulate steroidogenesis for 48 hours. Following prestimulation, forskolin medium was replaced with medium containing test chemical solubilized in DMSO (ensuring a final concentration of 0.1% DMSO). Test chemicals were incubated for 48 hours, then the medium was removed and split into 2 vials containing approximately 75uL each, and stored at -80 C prior to hormone analysis. For steroid quantification, media samples were shipped to OpAns, LLC (Durham, NC) on dry ice, and samples were thawed to room temperature prior to liquid-liquid extraction. Steroid hormones were extracted from media samples using methyl tertbutyl ether (MTBE). An extra derivatization with dansyl chloride was included for estrogen (estrone and estradiol) detection only. Steroid hormones were separated by HPLC, eluted using a reverse phase C18 gradient with electrospray positive ionization, followed by quantification by tandem mass spectrometry (MS/MS). Data were acquired on a MassHunter Workstation Acquisition version B03.01 (Agilent Technologies, Inc.) and processed using MassHunter Quantitative Analysis for QQQ. Accuracy was determined for each hormone analyte from 3 standards to determine upper and lower limits of quantification (ULOQ and LLOQ, respectively) using a 7-point standard curve. Precision and accuracy of the extraction and quantification methods were calculated as the percent relative standard deviation (%RSD) of the spiked standards and percent spiked standard recovered, respectively. The goal was to achieve 100% accuracy (i.e., recover all spiked-in standard at quantification with minimal loss during run time) and good precision (i.e., have %RSD <15% to ensure reproducibility). Test medium was removed following chemical exposure, and cell viability was evaluated in the same wells by MTT. MTT procedures were as follows: after removal of test medium, 500 uL of 0.5 mg/ml of 3-[4,5-dimethylthiazol-2-y]2,5-diphenyltetrazoliumbromide solution was added to the cells. Following a 4-hour incubation at 37 C and 5% CO2 to allow formazan-crystal formation, the MTT solution was removed and blue formazan salt crystals were solubilized using 500uL anhydrous isopropanol with shaking for 20 minutes. Absorbance was read at 570 and 650nm using a Packard Fusion microplate reader. […]
In the case of `Nc1ccc(Cl)c(Cl)c1`, the AC50 is reported as 10.7 µM (active).
With `CNC(=O)Oc1cc(C)c(SC)c(C)c1` the AC50 was 65.1 µM (active).
In the case of `c1ccc(Nc2ccc3ccccc3c2)cc1`, the outcome is reported as “inactive”.
In the case of `CC(Cc1ccc(C(C)(C)C)cc1)CN1C[C@@H](C)O[C@@H](C)C1` (some centres not stated), the AC50 is reported as 0.053 µM (active).
In the case of `O=CNC(N1CCN(C(NC=O)C(Cl)(Cl)Cl)CC1)C(Cl)(Cl)Cl` (configuration not stated), the outcome is reported as “inactive”.
With `Oc1cc(Cl)ccc1Cl` the AC50 was 30.6 µM (active).
For `CCOP(=O)(OCC)Oc1ccc([N+](=O)[O-])cc1`, the outcome was “inactive”.
For `Cc1ccc(OP(=O)(Oc2ccc(C)cc2)Oc2ccc(C)cc2)cc1` (tested in a mixture with another compound), the outcome was “inactive”.
With `O=C=Nc1ccccc1` the AC50 was 0.492 µM (active).
With `CC(C)(C)C(O)C(Oc1ccc(-c2ccccc2)cc1)n1cncn1` (configuration not stated) the outcome was “inactive”.
With `O=C(NC(=O)c1c(F)cccc1F)Nc1ccc(Oc2ccc(C(F)(F)F)cc2Cl)cc1F` the AC50 was 1.28 µM (active).
With `C=CC(=O)OCCO` the AC50 was 5.27 µM (active).
